Screening results as filed in PubChem BioAssay.
The sample as a whole holds a higher share of hits than the screen did.
ALOX12 inh: blocks human arachidonate 12S-lipoxygenase. purified 12hLO, xylenol orange hydroperoxide absorbance. Potency, µM (titrated, usually from 108 µM), usual class: inhibitors. 580,000 tested, 1.1% active. P18054
Target sequence (P18054 whole entry, looked up): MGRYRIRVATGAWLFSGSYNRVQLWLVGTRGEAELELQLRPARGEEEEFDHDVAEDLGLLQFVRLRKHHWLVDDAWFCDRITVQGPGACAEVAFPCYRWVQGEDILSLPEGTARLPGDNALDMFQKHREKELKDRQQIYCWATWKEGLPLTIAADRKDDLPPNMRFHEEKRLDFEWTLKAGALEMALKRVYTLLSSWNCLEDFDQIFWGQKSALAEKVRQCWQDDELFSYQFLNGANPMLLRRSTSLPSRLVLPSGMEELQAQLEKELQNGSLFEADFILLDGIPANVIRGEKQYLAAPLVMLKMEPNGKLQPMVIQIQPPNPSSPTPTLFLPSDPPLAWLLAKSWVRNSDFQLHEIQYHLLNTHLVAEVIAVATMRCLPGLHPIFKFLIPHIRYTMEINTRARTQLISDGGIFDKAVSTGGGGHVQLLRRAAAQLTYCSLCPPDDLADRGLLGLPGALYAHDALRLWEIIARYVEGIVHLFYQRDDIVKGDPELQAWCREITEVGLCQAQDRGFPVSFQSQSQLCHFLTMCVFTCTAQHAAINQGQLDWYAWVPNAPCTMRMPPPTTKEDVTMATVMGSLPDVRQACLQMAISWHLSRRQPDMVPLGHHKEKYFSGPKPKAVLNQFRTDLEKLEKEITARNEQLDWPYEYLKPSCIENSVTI
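Purified human 12hLO at 150 nM in 25 mM Hepes, 0.01% Triton X-100, pH 7.0, preincubated 15 min at room temperature with compound. Reaction started with 40 uM arachidonic acid, 30 min at room temperature. Hydroperoxide measured by Fe-xylenol orange, 573/405 nm absorbance ratio.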
IL-1B inflam inh: inhibitors of inflammasome signaling (IL-1 beta secretion). activity change, % at 57.5 µM. 360,000 tested, 4.7% active. THP-1 LPS/ATP IL-1B secretion, AlphaLISA, 16 h; stronger effect = lower value; in the data active = activity change below about -50%; inconclusive = mostly about -30% to -49%
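THP-1 cells pretreated 1 hr with compounds (up to 57.5 uM final), then stimulated with LPS (250 ng/mL final) plus ATP (1.25 mM final); secreted IL-1B measured by AlphaLISA after 16 hr, decreased signal indicating inhibition.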
TDP1 cell noCPT: qHTS for Inhibitors of human tyrosyl-DNA phosphodiesterase 1 (TDP1): qHTS in cells in absence of CPT | DT40 Tdp1-/- hTDP1 cells, no CPT, ATP luminescence, 48 h | Potency, µM (highest dose often 46.2 µM), most hits filed as inhibitors | 420,000 tested, 15% active; note: nearly all actives have a fitted effect of over 55% in size
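Luminescent ATP content (CellTiter-Glo) served as the growth readout. Knockout chicken DT40 cells expressing human TDP1 were exposed to compounds without camptothecin for a minimum 48 hr at 37 °C.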
DT40 TDP1 CPT: DT40-hTDP1 cell growth loss with CPT | 420,000 tested, 12% active | Potency, µM (series often up to 46.2 µM), actives largely listed as inhibitors | chicken DT40 Tdp1-/-;hTDP1 cells + 20 nM CPT, ATP luminescence, 48 h | AID 686979; note: nearly all actives have a fitted effect of over 55% in size
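Chicken DT40 Tdp1-/- cells complemented with human TDP1, 400 cells/well, exposed to compounds plus 20 nM camptothecin for at least 48 h at 37 C; viability read as ATP content by CellTiter-Glo luminescence.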
HT1080-NT tox: kills 2HG-producing HT-1080-NT fibrosarcoma cells; HT-1080-NT fibrosarcoma viability, CellTiter-Glo ATP luminescence, 48 h; Potency, µM (series often up to 46.1 µM), actives largely listed as cytotoxic; 360,000 tested, 1.6% active; AID 686970;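 note: NT is the 2HG producing partner of a matched IDH1 knockdown line; nearly all actives have a fitted effect of over 55% in size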
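Viability of the 2HG-overproducing fibrosarcoma line after 48 hours of compound exposure at 37 degrees C was determined by luminescence with CellTiter-Glo, and concentration-effect curves were then fitted and categorized.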
HT1080 IDH1KD tx: toxicity to HT-1080 IDH1 knockdown cells (counter line). HT-1080 IDH1 knockdown viability, ATP luminescence, 48 h. Potency, µM (series often up to 46.1 µM), most hits filed as cytotoxic. 360,000 tested, 2% active
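% activity derives from luminescence (CellTiter-Glo), normalised to DMSO and no-cell wells. HT-1080-IDH1KD cells, 750/well, had 48 h compound exposure at 37 °C.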
A number is an active result; ! = repeats disagree. Unless noted, calls come from the whole dose curve; as a rule, active = well fitted curve in the direction sought with a large enough effect; inconclusive = small, poorly fitted or top-dose-only effect, or another doubt; inactive = no such curve, though single readings can be large; an effect the other way counts as inactive or inconclusive.

What do the screens show for `CCc1ccc(C(CNC(=O)c2nccnc2N)N(C)C)cc1` (stereo not given)?
ALOX12 inh: inactive

What do the screens show for `CCOc1ccc(/C=N/NC(=O)COc2ccccc2-c2ccccc2)cc1`?
ALOX12 inh: inactive; IL-1B inflam inh: inactive; TDP1 cell noCPT: inconclusive; DT40 TDP1 CPT: 18µM; HT1080-NT tox: inconclusive; HT1080 IDH1KD tx: inconclusive

What do the screens show for `CCCCNC(=S)NNC(=O)c1csc2ccccc12`?
ALOX12 inh: inactive; IL-1B inflam inh: inactive; TDP1 cell noCPT: 26µM; DT40 TDP1 CPT: inconclusive; HT1080-NT tox: inconclusive; HT1080 IDH1KD tx: inactive

Results for O=C(Nc1ccccc1)C1C2CCC3C(CCC21)C3(Cl)Cl (stereo not given) ?
ALOX12 inh: inactive; IL-1B inflam inh: inactive; TDP1 cell noCPT: inactive; DT40 TDP1 CPT: inactive; HT1080-NT tox: inactive; HT1080 IDH1KD tx: inactive

What do the screens show for `N#Cc1cc2[nH]c3ccccc3c2[n+](-c2ccc([N+](=O)[O-])cc2)c1N`?
ALOX12 inh: inactive; IL-1B inflam inh: -97.5; TDP1 cell noCPT: inconclusive; DT40 TDP1 CPT: inactive; HT1080-NT tox: inactive; HT1080 IDH1KD tx: inactive

Results for NC(=O)NCC(=O)N1CCCC(Nc2ccc3c(c2)OCCO3)C1 (stereo not given) ?
ALOX12 inh: inactive

Results for O=C(c1ccc2c(c1)N(Cc1ccccc1)C(=O)c1ccccc1S2(=O)=O)N1CCCCCC1 ?
ALOX12 inh: inactive; TDP1 cell noCPT: inconclusive; DT40 TDP1 CPT: inconclusive

Results for CCc1cccc(NC(=O)C2CCCN(c3ncnc4c3nc3n4CCCCC3)C2)c1 (stereo not given) ?
ALOX12 inh: inactive; IL-1B inflam inh: -54; TDP1 cell noCPT: inconclusive; DT40 TDP1 CPT: inconclusive; HT1080-NT tox: inactive; HT1080 IDH1KD tx: inconclusive

How did C(=C\c1nc(N2CCCC2)c2ccccc2n1)/c1ccccc1 do in these assays?
ALOX12 inh: inactive; IL-1B inflam inh: -98.2; TDP1 cell noCPT: inconclusive; DT40 TDP1 CPT: inconclusive; HT1080-NT tox: 25.9µM; HT1080 IDH1KD tx: inconclusive

What do the screens show for `Cc1ccc(C)c(NC(=O)C(Sc2nnnn2C)c2ccccc2)c1` (stereo not given)?
ALOX12 inh: inactive

What do the screens show for `COc1ccc(CCNC(=O)CC2Sc3ccccc3NC2=O)cc1` (stereo not given)?
ALOX12 inh: inactive

How did CC(C)[C@H]1COCCS(=O)(=O)N1Cc1ccc(Cl)cc1 do in these assays?
ALOX12 inh: inconclusive; IL-1B inflam inh: inactive; TDP1 cell noCPT: inconclusive; DT40 TDP1 CPT: inconclusive; HT1080-NT tox: inactive; HT1080 IDH1KD tx: inactive

Results for C=CCOc1ccc(CN(C)CC(O)COc2ccc(CCC(C)=O)cc2)cc1 (stereo not given) ?
ALOX12 inh: inactive; IL-1B inflam inh: inactive; TDP1 cell noCPT: 16.4µM; DT40 TDP1 CPT: inconclusive; HT1080-NT tox: inactive; HT1080 IDH1KD tx: inactive

Results for Cn1nc(C(=O)N2CCOCC2)c2c1-c1ccsc1CC2 ?
ALOX12 inh: inactive

How did Cc1nn2c(-c3cccc(NC(=O)c4ccccc4)c3)nnc2c2ccccc12 do in these assays?
ALOX12 inh: inactive; TDP1 cell noCPT: 2.9µM; DT40 TDP1 CPT: 4.6µM

Results for COc1ccc(CN2C(=O)CSCC2=O)cc1OC ?
ALOX12 inh: inactive; IL-1B inflam inh: inactive; TDP1 cell noCPT: inactive; DT40 TDP1 CPT: inactive; HT1080-NT tox: inactive; HT1080 IDH1KD tx: inactive

What do the screens show for `O=C(Nc1cccc(-c2nc3ccccc3o2)c1)c1ccc(Br)o1`?
ALOX12 inh: inactive

How did S=C(NCc1ccc2c(c1)OCO2)Nc1ccc(-c2nc3ccccc3[nH]2)cc1 do in these assays?
ALOX12 inh: inconclusive; IL-1B inflam inh: inconclusive; TDP1 cell noCPT: 18µM; DT40 TDP1 CPT: 21µM; HT1080-NT tox: inconclusive; HT1080 IDH1KD tx: inconclusive
